PubChem BioAssay (EPA / NIEHS)
Records with an inconclusive call do not appear. Active and inactive are the calls of the source. Rule for the calls, unless noted: active = hit-call score of the fitted dose curve at least 0.9, where 1 is the maximum; inactive = score below 0.9.

tested on: SRY-box transcription factor 2 (SOX2) Protein Expression, Deisenroth Lab, SOX2 (gene 6657); test: CCTE_Deisenroth_DEVTOX-GLR_legacy_Sox2: (Legacy) CCTE's DevTox GLR-Endo Assay Evaluation of SRY-box transcription factor 2 (SOX2) Protein Expression, Deisenroth Lab (AID 2284346)
Outline: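 Percent Sox2-positive cells was scored by high-content imaging of 5 fields per well. Positivity cutoff was 5x BMAD over the directed endoderm control, and the DMSO median was subtracted. Cells were RUES2-GLR, dosed twice at 24-h intervals over 48 h of differentiation (1 nM-200 uM).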

Row | SMILES | outcome
1 | Cc1cn([C@H]2C=C[C@@H](CO)O2)c(=O)[nH]c1=O | inactive
2 | CC(=O)CC(c1ccccc1)c1c(O)c2ccccc2oc1=O (stereo not drawn) | inactive
3 | O=C1NC(=O)C(c2ccccc2)(c2ccccc2)N1 | inactive
4 | O=C(O)c1cccnc1 | inactive

tested on: SRY-box transcription factor 17 (SOX17) Protein Expression, Deisenroth Lab, SOX17 (gene 64321); test: CCTE_Deisenroth_DEVTOX-GLR_Endo_SOX17: CCTE's DevTox GLR-Endo Assay Evaluation of SRY-box transcription factor 17 (SOX17) Protein Expression, Deisenroth Lab (AID 2284413)
Outline: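 RUES2-GLR human pluripotent cells were seeded 24 h, then differentiated toward endoderm for 48 h with two chemical exposures 24 h apart (10-point series, 1 nM - 200 uM). Nuclei-stained fixed cells were imaged; endpoint is percent change in SOX17+ cells versus 0.2% DMSO.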

Row | SMILES | outcome | AC50
5 | Cc1cn([C@H]2C=C[C@@H](CO)O2)c(=O)[nH]c1=O | inactive | –
6 | CC(=O)CC(c1ccccc1)c1c(O)c2ccccc2oc1=O (stereo not drawn) | – | 100 µM (active)
7 | O=C1NC(=O)C(c2ccccc2)(c2ccccc2)N1 | inactive | –
8 | O=C(O)c1cccnc1 | inactive | –

tested on: Brachyury (BRA) Protein Expression, TBXT (gene 6862); test: CCTE_Deisenroth_DEVTOX-GLR_Endo_BRA: CCTE's DevTox GLR-Endo Assay Evaluation of Brachyury (BRA) Protein Expression, Deisenroth Lab (AID 2284417)
Outline: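 Endpoint is the fraction of BRA reporter-positive cells over total nuclei, corrected by subtracting the 0.2% DMSO value. Chemicals (1 nM - 200 uM, 10 points) were dosed twice during 48 h differentiation of RUES2-GLR cells, read by imaging.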

Row | SMILES | outcome | AC50
9 | Cc1cn([C@H]2C=C[C@@H](CO)O2)c(=O)[nH]c1=O | inactive | –
10 | CC(=O)CC(c1ccccc1)c1c(O)c2ccccc2oc1=O (stereo not drawn) | – | 1.45e-06 µM (active)
11 | O=C1NC(=O)C(c2ccccc2)(c2ccccc2)N1 | – | 100 µM (active)
12 | O=C(O)c1cccnc1 | inactive | –

tested on: not listed separately; test: CCTE_Deisenroth_DEVTOX-GLR_Endo_CellCount: Viability Assessment in CCTE's DevTox GLR-Endo Assay, Deisenroth Lab (AID 2284420)
Outline: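 Viability in differentiating RUES2-GLR cultures is scored by fluorescent nuclear counts after 48 h and two 24-hourly chemical treatments, as percent change from the 0.2% DMSO control.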

Row | SMILES | outcome
13 | Cc1cn([C@H]2C=C[C@@H](CO)O2)c(=O)[nH]c1=O | inactive
14 | CC(=O)CC(c1ccccc1)c1c(O)c2ccccc2oc1=O (stereo not drawn) | inactive
15 | O=C1NC(=O)C(c2ccccc2)(c2ccccc2)N1 | inactive
16 | O=C(O)c1cccnc1 | inactive

tested on: SRY-box transcription factor 17 (SOX17) Protein Expression, Deisenroth Lab, SOX17 (gene 64321); test: CCTE_Deisenroth_DEVTOX-GLR_Pluri_SOX17: CCTE's DevTox GLR-Pluri Assay Evaluation of SRY-box transcription factor 17 (SOX17) Protein Expression, Deisenroth Lab (AID 2284427; active = hit-call score of the fitted dose curve at least 0.9, where 1 is the maximum)
Outline: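 Seed cells 24 h; differentiate 48 h, dosing at 0 and 24 h (1 nM - 200 uM); fix, stain nuclei, image 5 fields per well; count SOX17+ cells over total cells and subtract 0.2% DMSO control.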

Row | SMILES | outcome
17 | Cc1cn([C@H]2C=C[C@@H](CO)O2)c(=O)[nH]c1=O | inactive
18 | CC(=O)CC(c1ccccc1)c1c(O)c2ccccc2oc1=O (stereo not drawn) | inactive
19 | O=C(O)c1cccnc1 | inactive

tested on: SRY-box transcription factor 2 (SOX2) Protein Expression, Deisenroth Lab, SOX2 (gene 6657); test: CCTE_Deisenroth_DEVTOX-GLR_Pluri_SOX2: CCTE's DevTox GLR-Pluri Assay Evaluation of SRY-box transcription factor 2 (SOX2) Protein Expression, Deisenroth Lab (AID 2284428)
Outline: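 SOX2 expression frequency is scored in a human pluripotent reporter line, RUES2-GLR, exposed to chemicals twice over 48 h. Imaging-based SOX2+ cell percentage is normalized as change versus 0.2% DMSO.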

Row | SMILES | outcome | AC50
20 | Cc1cn([C@H]2C=C[C@@H](CO)O2)c(=O)[nH]c1=O | inactive | –
21 | CC(=O)CC(c1ccccc1)c1c(O)c2ccccc2oc1=O (stereo not drawn) | inactive | –
22 | O=C1NC(=O)C(c2ccccc2)(c2ccccc2)N1 | – | 150 µM (active)
23 | O=C(O)c1cccnc1 | inactive | –
